The panel holds about 83,000 compounds, 20% with a hit somewhere; the sample as a whole holds those more often.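 Treatment: one concentration, 48 hours, 96-well format. Scoring: percent growth, with anything below 10 considered active.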 Calls of active or inactive are those of the source.

This passage reports growth results from PubChem BioAssay (NCI).

For this assay, the system named is HL-60(TB) leukemia. Nature of the assay: NCI-60 one-dose screen, 48 h (100 = growth as untreated, 0 = no growth, -100 = all killed). The following applies: 10 µM unless noted.
Take `Cc1nc(Nc2ccc(NC(=S)Nc3ccccc3)cc2)nc2nc(SCc3ccccc3)[nH]c(=O)c12`: the growth was 76% (inactive).

In the case of `C=C(C)[C@@H]1CC[C@]2(COC(=O)c3ccccc3C(=O)O)CC[C@]3(C)[C@H](CC[C@@H]4[C@@]5(C)CCCNC(C)(C)[C@@H]5CC[C@]43C)[C@@H]12`, the growth was 6.45% (active). In the case of `NC(=S)N/N=C(/c1ccccc1)c1ccccc1N` it was 73.3% (inactive); in that of `COc1cc(-c2cc(-c3nc4ccc(F)cc4[nH]3)[nH]n2)cc(OC)c1OC`, -35% (active); in that of `O=c1n(C2OC(CO)C(O)C2O)ccc2nccn12` (configuration not stated), 101% (inactive). As to `O=C(NN1C(=O)c2cc(C(=O)O)c(C(=O)O)cc2C1=O)c1ccncc1`, the growth was 109% (inactive).

`CCC1(c2ccccc2)Oc2ccccc2-n2c(C#N)c3ccccc3c2C1=O` (configuration not stated): the growth was 92.8% (inactive). For `COc1cc(C2C(C(=O)OCc3ccccc3)=C(C)NC(C)=C2C(=O)OCc2ccccc2)cc(OC)c1OC`, the growth was 5.01% (active).

For the compound `COC(=O)[C@@H]1CCCN1C(=O)[C@@H]1CCCN1C(=O)[C@H](Cc1ccccc1)NC(=S)Nc1cc(C(F)(F)F)cc(C(F)(F)F)c1`, the growth is 55.7% (inactive).

On to `COc1ccc(-c2cc(/C=C3\C(=O)Nc4ccc(OC)cc43)[nH]n2)cc1`, for which the growth is -0.36% (active).

In the case of `CC(C)c1cc(C(C)C)c(S(=O)(=O)Oc2ccc(NC(=O)c3ccc(Cl)cc3)cc2)c(C(C)C)c1`, the growth was 16.9% (inactive). The same measure for `O=C(Nc1nc(-c2ccc(Br)cc2)cs1)c1cc(-c2ccc(Br)cc2)nc2ccc(Cl)cc12`: 96.6% (inactive); for `O=C1CSC(c2ccccc2O)N1c1nnc(Cn2cnnc2)o1` (configuration not stated): 61.1% (inactive); for `C=C1C(=O)O[C@H]2[C@H]1CC/C(COC(=O)NCc1nc3ccccc3[nH]1)=C\CC[C@@]1(C)O[C@@H]21`: 17% (inactive). The same measure for `COc1ccc(-c2cc(-c3ccc(Cl)cc3)nc(NCCCCNc3ccnc4cc(Cl)ccc34)n2)cc1`: 16.7% (inactive); for `CC1CCc2c(sc(NC(=O)CSc3nnc4ccccn34)c2C(N)=O)C1` (configuration not stated): 74.9% (inactive). The same measure for `Cn1nc(-c2ccc(Cl)cc2)nc2c(=O)n(C)c(=O)nc1-2`: -43.2% (active); for `Cn1c(=O)c2[nH]c(=S)n(Cc3ccccc3)c2n(C)c1=O`: 101% (inactive). For `Cc1cccc(NC(=O)[C@@H]2c3ccccc3C(=O)N(c3ccc(Cl)cc3)[C@H]2c2ccc(Cl)cc2)n1`, the growth is 36.2% (inactive). The same measure for `CC1=C(/C=C/C(C)=C/C=C/C(C)=C/C(=O)Nc2ccc(O)cc2)C(C)(C)CCC1`: -32.3% (active); for `O=C(O)c1cccc2c1-c1ccc(Cl)cc1C2`: 78.1% (inactive); for `Fc1ccc(NCCS)cc1`: 100% (inactive). Take `NC(=O)c1cccc(-c2cc(C(N)=O)ccc2Cl)c1`: the growth was -22.7% (active). On to `Nc1ccc(F)c(Cl)c1F`, for which the growth is 95.6% (inactive).

Consider `COc1ccc2c(c1)C=CC(C#N)N2C(=O)c1ccccc1` (configuration not stated), for which the growth is -24.7% (active). The same measure for `Oc1cccc2ccc(N/N=C/c3cc(CN4CCCCC4)c(O)c4ncccc34)nc12`: -12.1% (active).

On to `Cn1cc(-c2nc3c(F)cc4[nH]ncc4c3c3c2CCCC3)c(C(F)F)n1`, for which the growth was 10.8% (inactive). The same measure for `COc1ccc(C(=O)c2cc3c(OC)c(OC)c(OC)cc3[nH]2)cc1`: 36.1% (inactive); for `Cc1c2c(cn1Cc1ccccc1)CCc1cn(C)nc1-2`: 63.4% (inactive); for `CC(=O)OCCCCCCn1c2ccccc2c2c3c(c4c5ccccc5n(C)c4c21)C(=O)N(O)C3=O`: 41.2% (inactive). In the case of `CCN(CC)C(=O)CCCCCn1c2ccccc2c2c3c(c4c5ccccc5[nH]c4c21)C(=O)N(O)C3=O` it was 21.8% (inactive); in that of `C#CCO[C@H]1CC(CC#C)(CC#C)C(=O)[C@@H]2[C@H]1[C@H]1C[C@@H]3[C@@]4(C)CCC[C@@](C)(C(=O)OC)[C@@H]4CC[C@@]23C=C1C(C)C`, 54.8% (inactive).

In the case of `COc1cccc(NC(=O)NCCNc2nccc(-c3c(-c4ccc(F)cc4)nc4sccn34)n2)c1`, the growth was 92.7% (inactive). For the compound `C[C@@H](Oc1cc(-c2cnn(C3CC4(CNC4)C3)c2)cnc1N)c1c(Cl)ccc(F)c1Cl`, the growth was -1.19% (active). For `CC(C)C1=NOC(=O)C1=Cc1cn(-c2ccccc2)nc1-c1ccc(Br)cc1`, the growth was -28.8% (active). In the case of `C=C1C(=O)O[C@H]2[C@H]1CC/C(COC(=O)c1c[nH]c3ccccc13)=C\CC[C@@]1(C)O[C@@H]21` it was -25.9% (active); in that of `O=C(O)c1cccc(-n2ncc(Cl)c(Cl)c2=O)c1`, 107% (inactive).
